# Measurements taken from PubChem BioAssay (NCATS).
# “And” between values parts separate entries of the source, which are not always exact repeats. Identical values can stand only once. Results filed as inconclusive are left out. The source made the active and inactive calls. Unless noted, calls come from the whole dose curve; as a rule, active = well fitted curve in the direction sought with a large enough effect; inconclusive = small, poorly fitted or top-dose-only effect, or another doubt; inactive = no such curve, though single readings can be large; an effect the other way counts as inactive or inconclusive.
# Assays:
# [1] = qHTS Assay for Identifying Gametocytocidal Compounds (AID 743244); note: potency is the fitted concentration of half-maximal effect;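 for max response: % is set by controls: 0 for no effect and ±100 for the full control effect; actives lower the fluorescent signal which means gametocytes are killed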; conditions: P. falciparum 3D7 stage III-V gametocytes, alamarBlue, 72 h; max response: stronger effect = lower value
# How it was run: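 Viability read-out was resazurin reduction (alamarBlue, 24 h) measured at Ex 525/Em 598 nm. Beforehand, late-stage (III-V) 3D7 P. falciparum gametocytes at 20,000 cells/well were incubated with compound 72 h at 37C under 5% CO2.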
# astro = test: Drug repurposing screens with cells derived from glioblastoma tumor samples (AID 1345199); conditions: viability, ATP luminescence, 48 h; series mostly up to 45.9 µM; note: nearly all actives have a fitted effect of over 40% in size; note: potency is the fitted concentration of half-maximal effect
# How it was run: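 Four patient lines of CD133+ GBM neurospheres were screened at several concentrations; hits were retested in those lines plus three slower-growing GBM lines, using 48-hour treatment and ATP-based viability.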
# [2] = qHTS to identify inhibitors of the type 1 interferon - major histocompatibility complex class I in skeletal muscle: primary screen against the NCATS Mechanism Interrogation Plate v5.0 (MIPE) Libary (AID 1347411); note: nearly all actives have a fitted effect of over 65% in size; note: potency is the fitted concentration of half-maximal effect;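 for activity change, negative = inhibition: plate controls were vehicle for no effect and reference inhibitor for full effect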
# How it was run: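 Immortalized human C25cl48 myoblasts with HiBit knocked into endogenous HLA-B*08:01 were stimulated with 4.0 ng/ml IFN-beta and exposed to compounds (11-point 1:3 titration, top 46 uM final) for 24 hrs at 37 C; HiBiT lytic luminescence measured.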
# [3] = target: Luciferin 4-monooxygenase (Photinus pyralis) (UniProt P08659); test: Biochemical firefly luciferase enzyme assay for NPC (AID 624030);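 note: purified P. pyralis luciferase at 10 nM with luciferin and ATP substrate; 0% = DMSO and -100% = full luciferase inhibition by PTC124 control; nearly all actives have a fitted effect of over 70% in size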
# Luciferin 4-monooxygenase (Photinus pyralis), sequence (P08659 whole entry, looked up): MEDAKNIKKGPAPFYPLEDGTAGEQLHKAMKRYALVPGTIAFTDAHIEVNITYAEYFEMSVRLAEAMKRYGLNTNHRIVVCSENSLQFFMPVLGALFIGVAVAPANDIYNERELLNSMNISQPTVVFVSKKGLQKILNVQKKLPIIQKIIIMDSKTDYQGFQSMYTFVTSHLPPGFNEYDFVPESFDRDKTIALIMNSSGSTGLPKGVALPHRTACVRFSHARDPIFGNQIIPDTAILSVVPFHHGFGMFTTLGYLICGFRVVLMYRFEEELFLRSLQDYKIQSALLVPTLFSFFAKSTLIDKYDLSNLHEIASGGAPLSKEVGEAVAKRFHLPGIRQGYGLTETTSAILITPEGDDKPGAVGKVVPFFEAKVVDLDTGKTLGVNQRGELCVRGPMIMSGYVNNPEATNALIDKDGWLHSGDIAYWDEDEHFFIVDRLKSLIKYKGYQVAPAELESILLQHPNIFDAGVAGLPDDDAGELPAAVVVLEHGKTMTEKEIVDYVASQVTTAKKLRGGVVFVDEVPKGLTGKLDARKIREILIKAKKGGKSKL
# How it was run: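 Purified P. pyralis luciferase at 10 nM in 50 mM Tris Acetate (final), luminescence read within 5 minutes of enzyme addition to compounds. Activity normalised to PTC124 versus DMSO; concentration-response curves classed by r2, magnitude and activity.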
# [4] = target: Cytochrome P450 1A2 (Homo sapiens) (UniProt P05177); test: p450-cyp1a2 (AID 410; calls by dose curve; note: potency is the fitted concentration of half-maximal effect;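 for activity change, negative = inhibition: -100% = full effect of reference inhibitor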)
# Cytochrome P450 1A2 (Homo sapiens), sequence (P05177 whole entry, looked up): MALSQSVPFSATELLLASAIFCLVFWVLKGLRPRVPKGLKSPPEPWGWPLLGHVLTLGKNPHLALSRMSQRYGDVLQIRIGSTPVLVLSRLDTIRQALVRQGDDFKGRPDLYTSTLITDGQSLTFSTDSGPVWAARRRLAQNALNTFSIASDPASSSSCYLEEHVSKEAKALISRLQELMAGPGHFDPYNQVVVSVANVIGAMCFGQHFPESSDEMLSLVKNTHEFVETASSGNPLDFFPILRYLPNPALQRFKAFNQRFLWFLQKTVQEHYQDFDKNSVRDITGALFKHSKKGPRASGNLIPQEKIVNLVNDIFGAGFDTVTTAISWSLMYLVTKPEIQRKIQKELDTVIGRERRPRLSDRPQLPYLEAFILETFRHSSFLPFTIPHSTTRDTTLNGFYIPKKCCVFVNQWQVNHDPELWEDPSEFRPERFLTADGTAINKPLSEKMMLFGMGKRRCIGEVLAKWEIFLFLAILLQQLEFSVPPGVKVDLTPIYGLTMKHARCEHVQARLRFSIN
# How it was run: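 Human CYP1A2 (20nM) demethylated Luciferin-ME at its Km (100uM) in 100mM KPO4. After 10 min compound preincubation, NADPH regeneration ran the reaction 60 min at room temperature. Luciferin was read by luminescence, normalized to 57 uM furafylline.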
# [5] = tested on: Zika virus NS2B-NS3 protease; test: Primary screen GU AMC qHTS for Zika virus inhibitors (AID 1347154);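 note: 0% = no-inhibitor control and -100% = no-enzyme control; nearly all actives have a fitted effect of over 70% in size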
# How it was run: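 Unlinked Zika NS2B hydrophilic domain–NS3 protease complex at 25 nM in 10 mM Tris-HCl pH 8.0, 0.01% Tween 20, with an AMC peptide substrate. Fluorescence change (340/450 nm) over 15 min at room temperature, normalized to controls, fitted to 4-parameter Hill.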
# [6] = Primary qHTS for small molecule stabilizers of the endoplasmic reticulum resident proteome: Secreted ER Calcium Modulated Protein (SERCaMP) assay (AID 1508630); note: % is set by controls: 0 for no effect and ±100 for the full control effect
# How it was run: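 GLuc-SERCaMP-expressing SH-SY5Y cells, pretreated 16 h with compound, are challenged with thapsigargin to empty ER calcium stores; after 4 h, coelenterazine is added directly to the medium and luminescence is imaged.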
# [7] = target: Cytochrome P450 2D6 (Homo sapiens) (UniProt P10635); test: Cytochrome P450 family 2 subfamily D member 6 (CYP2D6) small molecule antagonists: luciferase biochemical (cell-free) qHTS assay (AID 1645840; active = well fitted curve in the direction sought with a large enough effect in the repeat runs; an effect the other way counts as inactive or inconclusive; note: nearly all actives have a fitted effect of over 55% in size; note: potency is the fitted concentration of half-maximal effect; for activity change, negative = inhibition: % is set by controls: 0 for no effect and ±100 for the full control effect)
# Cytochrome P450 2D6 (Homo sapiens), sequence (P10635 whole entry, looked up): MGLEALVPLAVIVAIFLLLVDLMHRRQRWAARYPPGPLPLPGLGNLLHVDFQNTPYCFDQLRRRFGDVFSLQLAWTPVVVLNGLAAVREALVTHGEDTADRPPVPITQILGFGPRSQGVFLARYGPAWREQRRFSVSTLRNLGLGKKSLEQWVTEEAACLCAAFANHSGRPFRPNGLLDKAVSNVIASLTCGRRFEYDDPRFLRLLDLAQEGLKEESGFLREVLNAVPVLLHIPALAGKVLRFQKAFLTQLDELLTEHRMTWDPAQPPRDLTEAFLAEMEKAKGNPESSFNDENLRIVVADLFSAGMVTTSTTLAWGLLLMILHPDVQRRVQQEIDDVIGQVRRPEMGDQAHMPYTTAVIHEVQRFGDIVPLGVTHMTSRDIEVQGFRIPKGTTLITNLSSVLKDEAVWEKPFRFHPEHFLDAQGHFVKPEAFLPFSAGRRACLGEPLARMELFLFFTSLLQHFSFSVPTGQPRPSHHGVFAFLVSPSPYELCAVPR
# How it was run: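 P450-Glo luminescent screen: recombinant CYP2D6 enzyme–proluciferin substrate mix preincubated with compound 10 min at room temperature, then NADPH regeneration added for 1 h at room temperature. Detection reagent added for 20 min; luciferin light read as relative luminescence units.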
# [8] = target: Cytochrome P450 2C9 (Homo sapiens) (UniProt P11712); test: Cytochrome P450 family 2 subfamily C member 9 (CYP2C9) small molecule antagonists: luciferase biochemical (cell-free) qHTS assay (AID 1645842; active = well fitted curve in the direction sought with a large enough effect in the repeat runs; an effect the other way counts as inactive or inconclusive; note: % is set by controls: 0 for no effect and ±100 for the full control effect; nearly all actives have a fitted effect of over 55% in size)
# Cytochrome P450 2C9 (Homo sapiens), sequence (P11712 whole entry, looked up): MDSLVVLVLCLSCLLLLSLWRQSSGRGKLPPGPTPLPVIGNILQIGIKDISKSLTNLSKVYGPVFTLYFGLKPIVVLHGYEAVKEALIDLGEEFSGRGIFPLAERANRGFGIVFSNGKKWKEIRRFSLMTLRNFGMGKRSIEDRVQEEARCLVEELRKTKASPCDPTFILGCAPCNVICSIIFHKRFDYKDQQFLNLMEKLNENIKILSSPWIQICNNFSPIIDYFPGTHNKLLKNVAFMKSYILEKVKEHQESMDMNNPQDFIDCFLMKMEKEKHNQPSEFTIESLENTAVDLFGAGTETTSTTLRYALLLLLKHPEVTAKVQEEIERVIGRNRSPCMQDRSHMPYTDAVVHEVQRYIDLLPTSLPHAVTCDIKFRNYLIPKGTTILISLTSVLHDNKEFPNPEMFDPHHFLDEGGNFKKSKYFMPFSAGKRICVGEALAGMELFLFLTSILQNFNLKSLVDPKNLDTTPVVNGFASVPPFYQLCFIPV
# How it was run: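 Luminescence, after 20 min with luciferin detection reagent, reflected CYP2C9 turnover during a 1 h NADPH-driven reaction at 37C. Enzyme-substrate mix contained 0.4% bovine serum albumin and was preincubated with compound 10 min at room temperature.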
# [9] = target: Catechol O-methyltransferase (Homo sapiens) (UniProt P21964); test: Confirmatory Screen for Target Class Profiling of Small Molecule Inhibitors of Methyltransferases (AID 1745852; calls by dose curve; note: potency is the fitted concentration of half-maximal effect; for activity change, negative = inhibition: % is set by controls: 0 for no effect and ±100 for the full control effect); conditions: MTase-Glo luminescence, SAH detection, recombinant enzyme; measured here: COMT max response; stronger effect = lower value
# Catechol O-methyltransferase (Homo sapiens), sequence (P21964 whole entry, looked up): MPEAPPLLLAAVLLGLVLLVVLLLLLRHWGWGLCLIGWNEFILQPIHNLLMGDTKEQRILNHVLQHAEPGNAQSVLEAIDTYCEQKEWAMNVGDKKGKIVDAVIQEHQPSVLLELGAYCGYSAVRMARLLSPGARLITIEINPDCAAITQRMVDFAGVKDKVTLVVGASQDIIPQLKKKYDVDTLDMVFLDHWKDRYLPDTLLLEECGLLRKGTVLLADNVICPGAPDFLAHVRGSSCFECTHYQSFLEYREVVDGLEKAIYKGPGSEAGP
# [10] = target: Guanidinoacetate N-methyltransferase (Homo sapiens) (UniProt Q14353); test: as above; conditions: activity change, negative = inhibition: at 57.3 µM (top of the series) unless noted
# [11] = target: Nicotinamide N-methyltransferase (Homo sapiens) (UniProt P40261); test: as above; conditions: MTase-Glo luminescence, SAH detection, recombinant enzyme; measured here: NNMT max response; stronger effect = lower value
# Nicotinamide N-methyltransferase (Homo sapiens), sequence (P40261 whole entry, looked up): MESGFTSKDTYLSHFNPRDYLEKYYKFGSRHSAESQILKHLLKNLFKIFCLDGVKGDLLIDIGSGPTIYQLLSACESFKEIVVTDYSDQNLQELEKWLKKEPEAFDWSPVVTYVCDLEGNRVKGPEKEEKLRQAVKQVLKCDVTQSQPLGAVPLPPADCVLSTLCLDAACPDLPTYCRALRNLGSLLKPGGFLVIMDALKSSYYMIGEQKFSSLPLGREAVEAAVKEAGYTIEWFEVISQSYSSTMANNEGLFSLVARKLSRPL
# [12] = target: Phenylethanolamine N-methyltransferase (Homo sapiens) (UniProt P11086); test: as above; conditions: MTase-Glo luminescence, SAH detection, recombinant enzyme; measured here: PNMT max response; stronger effect = lower value
# Phenylethanolamine N-methyltransferase (Homo sapiens), sequence (P11086 whole entry, looked up): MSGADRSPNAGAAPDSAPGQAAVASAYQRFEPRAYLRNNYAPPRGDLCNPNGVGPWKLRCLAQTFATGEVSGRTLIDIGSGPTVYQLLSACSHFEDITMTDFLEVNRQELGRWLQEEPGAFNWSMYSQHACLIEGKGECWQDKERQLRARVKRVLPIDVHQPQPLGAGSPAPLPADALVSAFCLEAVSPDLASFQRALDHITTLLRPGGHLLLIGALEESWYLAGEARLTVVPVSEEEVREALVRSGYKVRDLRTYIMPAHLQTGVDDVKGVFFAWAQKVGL
smiles,measurement,setting,value
N[C@@H](C(=O)N[C@@H]1C(=O)N2C(C(=O)O)=C(CSc3cn[nH]n3)CS[C@H]12)c1ccc(O)cc1,max response,[1],-0.063% (inactive)
same,Potency,astro,inactive
CNS(=O)(=O)c1ccc2c(c1)/C(=C/c1[nH]c3c(c1CCCN1CCN(C)CC1)CCCC3)C(=O)N2,Potency,[2],20.8 µM (active)
C#C[C@]1(OC(C)=O)CC[C@H]2[C@@H]3CCC4=CC(=O)CC[C@@H]4[C@H]3CC[C@@]21C,max response,[1],-3.45% (inactive)
C[N+]1(C)CCN(CC(O)(c2ccccc2)C2CCCCC2)CC1 (stereo not drawn),max response,[1],-2.89% (inactive)
same,Potency,astro,inactive
CC1(C)N=C(N)N=C(N)N1c1ccc(Cl)cc1,Potency,[3],inactive
same,max response,[1],-2.29% (inactive)
same,Potency,astro,inactive
O=C(O)c1ccc2c3c1cccc3c(=O)n1c3ccccc3nc21,Potency,[4],15.8 µM (active)
same,Potency,[5],inactive
CN1CCN(Cc2ccc(Nc3ncc(Cl)c(Nc4ccccc4S(=O)(=O)N(C)C)n3)cc2)CC1,Potency,[2],0.151 µM (active)
CC[C@@]1(O)C[C@H](O[C@H]2C[C@H](N(C)C)[C@H](O[C@H]3C[C@H](O)[C@H](O[C@H]4CCC(=O)[C@H](C)O4)[C@H](C)O3)[C@H](C)O2)c2c(cc3c(c2O)C(=O)c2c(O)cccc2C3=O)[C@H]1C(=O)OC,Potency,[1],112 nM (active)
same,Potency,astro,0.447 µM (active)
C/C1=C2N=C(/C=C3N=C(/C(C)=C4\[N-]C(C(CC(N)=O)C4(C)CCC(=O)NCC(C)OP(=O)([O-])OC4C(CO)OC(n5cnc6cc(C)c(C)cc65)C4O)C4(C)N=C1C(CCC(N)=O)C4(C)CC(N)=O)C(CCC(N)=O)C\3(C)C)C(CCC(N)=O)C/2(C)CC(N)=O.[CH3-].[Co+3] (stereo not drawn),Potency,[1],22400 nM (active)
COc1c(Nc2ncc(Cl)c(N[C@H]3[C@H](C(N)=O)[C@@H]4C=C[C@@H]3C4)n2)ccc2c1CCC(N1CCOCC1)CC2 (stereo partly drawn),Potency,[2],inactive
CS(=O)(=O)CCNCc1nc(-c2ccc3ncnc(Nc4ccc(OCc5cccc(F)c5)c(Cl)c4)c3c2)cs1,Potency,[5],inactive
Cc1nc2c(O)cccc2c(=O)[nH]1,Potency,[4],15.8 µM (active)
same,Potency,[5],inactive
same,Potency,[6],inactive
C=CC(=O)c1ccc2ccccc2c1,Potency,[5],inactive
same,Potency,[6],inactive
COc1cc([C@@H]2c3cc4c(cc3C(O[C@@H]3O[C@@H]5CO[C@@H](C)O[C@H]5[C@H](O)[C@H]3O)C3COC(=O)[C@@H]32)OCO4)cc(OC)c1OP(=O)(O)O (stereo partly drawn),max response,[1],4.76% (inactive) and -12.7% (inactive)
O=C1NC(=O)/C(=C/c2ccc3nccc(-c4ccncc4)c3c2)S1,Potency,[2],0.829 µM (active)
CN1CCN(CCC=C2c3ccccc3Sc3ccc(S(=O)(=O)N(C)C)cc32)CC1,Potency,[4],inactive
same,Potency,[3],inactive
same,Potency,astro,31.6 µM (active)
C=C1C(=O)O[C@H]2[C@H]1CC/C(C)=C\CC[C@@]1(C)O[C@@H]21,Potency,astro,20 µM (active)
CCN(CC)C(=O)c1cc(S(=O)(=O)Cc2ccccc2)c(N2CCC(c3ccccc3)CC2)cc1N(CC)CCN(C)C,Potency,astro,12.6 µM (active)
CCCCCCCCCCCCC/C=C/[C@@H](O)[C@H](CO)N(C)C,"activity change, negative = inhibition",[5],11% [at 6.83 µM] (inactive) and 6.76% [at 6.83 µM] (inactive)
same,"activity change, negative = inhibition",[6],-20.6% [at 3.88 µM] (inactive)
CCCCCCCCCCCCCCCCSCC(COC)COP(=O)([O-])OCC[N+](C)(C)C (stereo not drawn),Potency,[3],inactive
same,max response,[1],-10.5% (inactive)
same,Potency,astro,inactive
CCc1c(C(=O)NNC(=O)[C@@H](O)c2cc(F)cc(F)c2)ccc(O)c1C,Potency,[2],inactive
CCCCCCCC[N+](C)(C)CCCCCCCC,Potency,[3],inactive
same,Potency,[1],7.94 µM (active) and 8.91 µM (active)
same,Potency,[7],0.674 µM (active)
same,Potency,[8],inactive
same,Potency,astro,20 µM (active) and 12.6 µM (active)
CN(C)Cc1cccc(N=C(c2ccccc2)c2c(O)[nH]c3cc(C(N)=O)ccc23)c1,Potency,[2],inactive
CCOC(=O)CN[C@@H](C(=O)N1CC[C@H]1C(=O)NCc1ccc(/C(N)=N/O)cc1)C1CCCCC1,Potency,[3],inactive
same,max response,[1],9.4% (inactive)
same,Potency,astro,inactive
C#Cc1cccc(Nc2ncnc3cc(OC)c(OC)cc23)c1,Potency,[5],inactive
COc1cc(F)ccc1-c1ncnc(Nc2cccc(CS(C)(=N)=O)c2)n1 (stereo not drawn),Potency,[2],2.34 µM (active)
CC(=O)Nc1ccc(C(=O)NC(C)(C)C)cc1,Potency,[2],inactive
S=c1ssc2c1CCC2,activity,[9],-2.41%
same,"activity change, negative = inhibition",[10],0%
same,activity,[11],-69.9%
same,activity,[12],-71%
C[C@@H]1N=C(N)NC(N(C)C)=N1,Potency,[2],inactive
CN(C)CCNC(=O)c1cccn2c(=O)c3cc4ccccc4cc3nc12,activity,[9],3%
same,"activity change, negative = inhibition",[10],0.968% [at 12.7 µM]
same,activity,[11],3.48%
same,activity,[12],3.82%
COC(=O)c1ccc(=O)c2nc3/c(=C/O)c(O)cc(=O)c3[nH]c12,activity,[9],-24.9%
same,"activity change, negative = inhibition",[10],-20.5%
same,activity,[11],-20%
same,activity,[12],-28.7%
Cc1[nH]c(/C=C2\C(=O)Nc3ccccc32)c(C)c1CCC(=O)O,Potency,[7],inactive
same,Potency,[8],inactive
Cc1nc(CN(C)c2ncnc3ccc(-c4ccc5c(c4)OCO5)cc23)cs1,activity,[9],-89.6%
same,Potency,[10],19.2 µM (active)
same,activity,[11],-80.4%
same,activity,[12],-90.3%
OCCn1cc(-c2ccc3c(c2)CC/C3=N\O)c(-c2ccncc2)n1,Potency,[2],inactive
O=C(NOCCO)c1cc(CN2OCCCC2=O)c(F)c(F)c1Nc1ccc(I)cc1F,Potency,[2],inactive
COc1cc(/C=C(\C#N)C(N)=O)cc(CSc2nc3ccccc3s2)c1O,Potency,[4],1.26 µM (active)
same,Potency,[6],inactive
C#Cc1cccc(Nc2ncnc3cc4c(cc23)OCCOCCOCCO4)c1,Potency,[2],inactive
CN1C/C=C/CCOc2cccc(c2)-c2ccnc(n2)Nc2cccc(c2)C1,Potency,[2],0.165 µM (active)
O=C(Nc1cc(Oc2cc(F)c(NC(=O)C3(C(=O)Nc4ccc(F)cc4)CC3)cc2F)ccn1)C1CC1,Potency,[2],18.6 µM (active)
